Data reported in PubChem BioAssay (NCI).
Values joined by “and” are separate entries in the source; they are usually repeats but may differ in a detail not shown here. Identical values can stand only once. About 83,000 compounds went through this panel and 20% of them were active in at least one assay; those are over-represented in the sample as a whole.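 Assay: single dose, 48 h. Readout: percent growth (0 = no net growth; negative = cell death). Active: <10.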 A number with no mark means an inactive call. Active and inactive are the calls of the source.

system: MDA-MB-468 breast; test: NCI-60 one-dose screen, 48 h (100 = growth as untreated, 0 = no growth, -100 = all killed); conditions: 10 µM unless noted

| SMILES | growth |
| --- | --- |
| CN1CCN(C(=O)[C@@]2(C)CC[C@]3(C)CC[C@]4(C)C(=CC[C@@H]5[C@@]6(C)CCC(=O)NC(C)(C)[C@@H]6CC[C@]54C)[C@@H]3C2)CC1 | 13.5% |
| O=C(OCc1ccc2c(Cl)cc(Cl)c(O)c2n1)N1CCN(C(=O)c2cc3ccccc3[nH]2)CC1 | 10.3% |
| CCN(CC)CCN1CC(=O)Nc2cc(Cl)ccc21 | 98.7% |
| N#CC1=C(N)Oc2c(c(=O)[nH]c3ccc(Cl)cc23)C12C(=O)c1ccccc1C2=O | 96.6% |
| OC(COc1cccc2ccccc12)CN1CCN(c2ccccc2)CC1 (stereo not given) | 77.6% |
| Cc1ccc(CNc2ccc(Cl)cc2NCc2ccc(C)c(O)c2)cc1O | 32.5% |
| O=C(O)CN1C(=O)c2cccc3cccc(c23)C1=O | 95.7% |
| COc1ccccc1NC(=O)Nc1ccc(-c2nc3ccccc3o2)cc1 | 101% |
| COc1ccc(-c2ncc(-c3ccccc3)[nH]2)cc1OC | 89.1% |
| CN(C)c1ccc(N)c2ccccc12 | 57.8% |
| CC(=O)NC(C)(C)C(=O)N1CCC[C@H]1C(=O)NC(C)(C)C(=O)N[C@@H](C)C(=O)NC(C)(C)C(=O)NC(C)(C)C(=O)N[C@@H](CCC(N)=O)C(=O)NC(C)(C)C(=O)N[C@H](C(=O)NC(C)(C)C(=O)NCC(=O)N[C@@H](CC(C)C)C(=O)NC(C)(C)C(=O)N1CCC[C@H]1C(=O)N[C@H](C(=O)NC(C)(C)C(=O)NC(C)(C)C(=O)N[C@@H](CCC(N)=O)C(=O)N[C@@H](CCC(N)=O)C(=O)N[C@H](CO)Cc1ccccc1)C(C)C)C(C)C | -1.54% [4.25 µM] (active) |
| C=CN(C(=O)N1CCN(c2cc3c(cc2F)c(=O)c(C(=O)O)cn3C2CC2)CC1)c1nc(-c2ccc(C)cc2)cs1 | 44.4% |
| O=C(Nc1ccccc1-c1nc2ccccc2c(=O)[nH]1)c1cc2ccccc2[nH]1 | 86.9% |
| COC(=O)c1ccc2[nH]c(O)c(C(=Nc3ccc(N(C)C(=O)CN4CCN(C)CC4)cc3)c3ccc(CCO)cc3)c2c1 | 37.7% |
| CCCC(=O)Oc1ccc(/C(=C(\C)c2ccc(Cl)cc2)c2ccc(OCCN(CC)CC)cc2)cc1 | -64.1% (active) |
| CC/C(=C\c1ccc(OC)cc1)C(=O)c1ccc(OC)cc1 | 79.2% |
| CC(Nc1ncnc2ccc(-c3cnc4cnccn34)cc12)c1ccccc1 (stereo not given) | -21% (active) |
| NC(=O)c1cc(Cl)ccc1NC(=O)COc1ccccc1 | 21% |
| Oc1ccc(CSc2nnc(-c3ccc(Cl)cc3)o2)c2cccnc12 | 26.3% |
| COC1=CC(c2ccc[nH]2)=N/C1=C\c1[nH]c(C)c(C(=O)CCCCC(=O)Nc2ccccc2)c1C | -10.7% (active) |

| SMILES | growth |
| --- | --- |
| Nc1ccccc1NC(=O)c1ccc(-n2nc(-c3ccccc3)c3ccccc32)cc1 | 94.5% |
| COc1ccc(CNc2ccc3nc(NC(=O)CN4CCCCCC4)sc3c2)cc1 | 46.8% |
| Oc1c(N=Nc2nn[nH]n2)ccc2ccccc12 | 85.3% |
| CCN(CC)Cc1cc(Nc2nc(NC3CCC(N(C)C)CC3)c3ccccc3n2)ccc1OC (stereo not given) | -15.1% (active) |
| COC(=O)c1c2c(c(C)[n+]([O-])c1C)C(=O)C=C(NCc1ccc(OC)cc1)C2=O | -61% (active) |
| COc1cc(C2CC(=O)Nc3c2c(C)nn3-c2nc3ccccc3[nH]2)c(OC)c(OC)c1OC (stereo not given) | 31.1% |
| COC(=O)c1ccc2[nH]c(O)c(C(=Nc3ccc(N(C)C(=O)CN4CCN(C)CC4)cc3)c3ccc(C)cc3)c2c1 | -50.1% (active) |
| O=C(N/N=C/c1ccc(F)cc1)c1[nH]c2ccc(I)cc2c1-c1ccccc1 | 17.8% |
| CC(=O)O[C@H]1C(=O)[C@@]2(C)[C@H]([C@H](OC(=O)c3ccccc3)[C@]3(O)C[C@H](OC(=O)[C@H](OC(=O)CCC(=O)OC4CCC(S/N=C(N)/N=C(\N)N(C)C)CC4)[C@@H](NC(=O)c4ccccc4)c4ccccc4)C(C)=C1C3(C)C)[C@]1(OC(C)=O)CO[C@@H]1C[C@@H]2O (stereo not given in full) | -6.44% (active) |
| O=C(N/N=C/c1cccc2ccccc12)C1CC1 | 120% and 106% |
| COc1cc2c(cc1OC)C(=O)C(CC1CCN(C(=O)Nc3ccc(C)cc3)CC1)C2 (stereo not given) | 93.1% |
| O=C(CCN1C(=O)/C(=C/c2ccc(O)cc2)SC1=S)Nc1ccc(Cl)cc1 | 95.3% |
| CCN1CCN(c2nc(NNC(=O)c3cccc(OC)c3)nc(N3CCN(C(c4ccccc4)c4ccccc4)CC3)n2)CC1 | 54.7% |
| C=C1C(=O)O[C@H]2[C@H]1CC/C(COC(=O)NCCc1c[nH]c3ccccc13)=C\CC[C@@]1(C)O[C@@H]21 | -6.71% (active) |
| Clc1ncnc2nc[nH]c12 | 108% |
| Cc1cc(=O)oc2cc(OCc3nn4c(Nc5nc6ccccc6s5)c(-c5ccccc5)nc4s3)ccc12 | 89.9% |
| Cc1cc(N/N=C/c2nc(-c3ccc(Cl)cc3)oc2C)c2cc(Cl)ccc2n1 | -47.4% (active) |
| NC(=O)C1(N2CCCCC2)CCN(CCCC(=O)c2ccc(F)cc2)CC1 | -10.6% (active) |
| COc1ccc(C2c3sc4c(C)cccc4c3Oc3nc(CC(=O)Nc4ccccc4)[nH]c(=O)c32)cc1 (stereo not given) | 18.6% |
| CC(C)CSc1nc(NN)c(C#N)c(-c2ccccc2)n1 | 98.2% |
